Source: PubChem BioAssay (EPA / NIEHS)
Values joined by “and” are separate entries in the source; they are usually repeats but may differ in a detail not shown here. Equal entries are not always repeated. Records with an inconclusive call do not appear. Some compounds were tested as several samples or in several runs, with calls that do not always agree. Active and inactive are the calls of the source. Rule for the calls: active = hit-call score of the fitted dose curve at least 0.9, where 1 is the maximum; inconclusive = response in the unintended direction; inactive = score below 0.9.

These compounds were tested against Cellular tumor antigen p53 (Homo sapiens) (UniProt P04637) (assay: TOX21_p53_BLA_p5_ratio: Tox21 HCT-116 p53 Agonism Beta-lactamase Assay, Ratio, Phase 5 (AID 2283599)).
Sequence of Cellular tumor antigen p53 (Homo sapiens) (P04637 whole entry, looked up, the tested form may be a part): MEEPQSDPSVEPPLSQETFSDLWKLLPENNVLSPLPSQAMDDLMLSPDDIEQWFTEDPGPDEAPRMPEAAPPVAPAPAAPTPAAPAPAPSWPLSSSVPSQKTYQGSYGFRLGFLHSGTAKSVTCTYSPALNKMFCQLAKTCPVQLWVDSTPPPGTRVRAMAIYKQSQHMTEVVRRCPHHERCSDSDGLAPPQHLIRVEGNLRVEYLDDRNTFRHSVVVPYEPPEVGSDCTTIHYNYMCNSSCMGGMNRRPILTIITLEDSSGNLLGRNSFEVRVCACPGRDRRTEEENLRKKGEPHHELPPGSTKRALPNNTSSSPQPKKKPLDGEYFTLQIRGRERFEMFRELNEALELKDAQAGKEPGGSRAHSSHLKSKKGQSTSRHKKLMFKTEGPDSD
Description: TOX21_p53_BLA_p5 is a cell-based, single-readout assay that uses HCT116, a human intestinal cell line, […] in a 1536-well plate.TOX21_p53_BLA_p5_ratio is an assay readout measuring reporter gene via receptor activity and designed using inducible reporter (beta lactamase induction) detected with GAL4 b-lactamase reporter gene. The signal is derived from the ratio of cleaved (ch2) to uncleaved (ch1) reporter gene substrate used as the measure of target activity.Data from the assay component TOX21_p53_BLA_p5_ratio was analyzed into 1 assay endpoint. This assay endpoint, TOX21_p53_BLA_p5_ratio, was analyzed in the positive analysis fitting direction relative to DMSO as the negative control and baseline of activity. Using a type of inducible reporter, gain-of-signal activity can be used to understand changes in the reporter gene as they relate to the gene TP53. Furthermore, this assay endpoint can be referred to as a primary readout, because this assay has produced multiple assay endpoints and this ratio serves a reporter gene function to understand target activity. To generalize the intended target to other relatable targets, this assay endpoint is annotated to the DNA binding intended target family, where the subfamily is tumor suppressor.
Thawing Method: Place 14 mL of pre-warmed thaw medium into a 15 mL of conical tub. Remove the vial of cells to be thawed from liquid nitrogen and thaw rapidly by placing at 37C in a water bath with gentle agitation for 1-2 minutes. Decontaminate the vial by wiping with 70% ethanol before opening in a biological safety cabinet. Transfer the vial contents drop-wise into 14 mL of thaw medium in a sterile 15-mL conical tub. Centrifuge cells at 900 rpm for 4 minutes and resuspend in thaw medium. Transfer contents to the T75 tissue culture flask containing Thaw Medium and place flask in a humidified 37C/5% CO2 incubator. Switch to growth medium at first passage.Propagation Method: Aspirate medium, rinse once in DPBS, add 0.25% Trypsin/EDTA and swirl to coat the cell evenly. Add an equal volume of Growth Medium to inactivate Trypsin after 2-3 minutes incubation at 37C. Centrifuge cells at 900 rpm for 4 minutes and resuspend in growth medium. Cell should be passage or fed at least twice a week.Assay Protocol: Harvest cells from culture in growth medium and resuspend in assay medium. 2.2 Dispense 4000 cells/5 uL/well into 1536-well black/clear bottom plates using a Multidrop dispenser. After the cells were incubated at 37C for 5 hours, 23 nL of compounds dissolved in DMSO were transferred to the assay plate by a PinTool resulting in a 217-fold dilution. Incubate the plates for 16 hours at 37C, 5% CO2. Add 1 uL of 6X LiveBLAzer FRET B/G (CCF4-AM) Substrate Mixture to each well using a BioRAPTR dispenser and incubate the plates at room temperature for 2 hours. Measure fluorescence intensity at 460 and 530 nm emission and 405 nm excitation by an Envision detector. Data is expressed as the ratio of 460nm/530nm emissions. Add 4 uL of Cell-titer Glo to each well using BioRAPTR and incubate the plates at room temperature for 2 hours. Measure fluorescence intensity by a VewLux plate reader.
For CC(C)c1ccc(C(C)C)cc1, the outcome was “inactive”.
For COc1ccc(Nc2ccccc2)c(C)c1, the outcome was “inactive”.
With C=C(C)C(=O)O the outcome was “inactive”.
For COc1ccc(O)cc1, the outcome was “inactive”.
In the case of O=c1[nH]nnc2ccccc12, the outcome is reported as “inactive”.
With CCCCN the outcome was “inactive”.
COCCOCCOCCOCCOCCO was tested, and the outcome was “inactive”.
In the case of CCCCC(CC)COCCC#N (stereo not given), the outcome is reported as “inactive”.
With C=CC(=O)OCC(O)COc1ccccc1 (stereo not given) the outcome was “inactive”.
With c1ccc2c(c1)c1cccc3ccc4cccc2c4c31 the outcome was “inactive” and the AC50 was 40.6 µM (active).
NCCNCCN was tested, and the outcome was “inactive”.
With CC1=CCC2C(C1)C2(C)C (stereo not given) the outcome was “inactive”.
For O=C(O)c1cccc(C(F)(F)F)c1, the outcome was “inactive”.
With COc1cc(C=O)ccc1OC(=O)C(C)C the outcome was “inactive”.
With C=CC[N+](C)(C)CC=C the outcome was “inactive”.
With O=C(O)c1cccc([N+](=O)[O-])c1 the outcome was “inactive”.
For C=CC(C)(O)CCC=C(C)CCC=C(C)C (stereo not given), the outcome was “inactive”.
For O=C(OCc1ccccc1)C(=O)OCc1ccccc1, the outcome was “inactive”.
CCCCCC(CO)CCC (stereo not given) was tested, and the outcome was “inactive”.
For Nc1cccc(S(=O)(=O)c2cccc(N)c2)c1, the outcome was “inactive”.
For N#Cc1ccccc1, the outcome was “inactive”.
CCn1c2ccccc2c2cc(N)ccc21 was tested, and the outcome was “inactive”.
CN(C)CCCN was tested, and the outcome was “inactive”.
For COC(=O)c1ccc(C)cc1, the outcome was “inactive”.
For C[C@]12CC[C@H]3[C@@H](CCC4=CC(=O)CC[C@@]43C)[C@@H]1CC[C@@H]2C(=O)CO, the outcome was “inactive”.
In the case of O=Nc1ccc(Nc2ccccc2)cc1, the AC50 is reported as 77.5 µM (active) and 46.3 µM (active).
With CCCC(=O)C(C)=O the outcome was “inactive”.
O=C(Oc1ccccc1)c1ccc(O)cc1 was tested, and the outcome was “inactive”.
For CCCCOCCOCCSC#N, the outcome was “inactive”.
With CNC(=O)Oc1ccc2c(c1)[C@]1(C)CCN(C)[C@@H]1N2C the outcome was “inactive”.
CN1[C@@H]2CC(OC(=O)[C@H](CO)c3ccccc3)C[C@H]1[C@@H]1O[C@@H]12 (stereo not given in full) was tested, and the outcome was “inactive”.
For CC(CN1c2ccccc2Sc2ccccc21)N(C)C (stereo not given), the AC50 was 43.5 µM (active) and the outcome was “inactive”.
With CC(=O)[C@H]1CC[C@H]2[C@@H]3CC=C4C[C@@H](O)CC[C@]4(C)[C@H]3CC[C@]12C the outcome was “inactive”.
In the case of CC1CC(OC(=O)c2ccccc2O)CC(C)(C)C1 (stereo not given), the outcome is reported as “inactive”.
For CC(C)Oc1ccccc1O, the outcome was “inactive”.
With CN(C)CCOCCN(C)C the outcome was “inactive”.
O=C1C(c2[nH]c3ccc(S(=O)(=O)O)cc3c2O)=Nc2ccc(S(=O)(=O)O)cc21 was tested, and the outcome was “inactive”.
In the case of CCN(CC)CCOC(=O)c1ccc(N)cc1, the outcome is reported as “inactive”.
